Test in all cases: protein-binding microarray (PBM); PBM: ~300 nM protein, 6 mM HEPES pH 7.8, 80 mM KCl, 0.5 mM EDTA, 0.5 mM EGTA, 6% glycerol, 35 ng/ul poly-dIdC, 1% milk, 1 h, room temperature; Ap Aiptasia and Nv Nematostella (sea anemones) / Co Capsaspora / Aq Amphimedon (sponge) / Dm Drosophila / Hu human; RHD is the Rel homology domain; high values mean tight binding
What all share (conditions): dsDNA, one strand shown

One assay deals with T1, GST-Ap-NF-kB RHD (Exaiptasia pallida (Aiptasia), UniProt A0A913YAJ5 2-422).
T1 sequence: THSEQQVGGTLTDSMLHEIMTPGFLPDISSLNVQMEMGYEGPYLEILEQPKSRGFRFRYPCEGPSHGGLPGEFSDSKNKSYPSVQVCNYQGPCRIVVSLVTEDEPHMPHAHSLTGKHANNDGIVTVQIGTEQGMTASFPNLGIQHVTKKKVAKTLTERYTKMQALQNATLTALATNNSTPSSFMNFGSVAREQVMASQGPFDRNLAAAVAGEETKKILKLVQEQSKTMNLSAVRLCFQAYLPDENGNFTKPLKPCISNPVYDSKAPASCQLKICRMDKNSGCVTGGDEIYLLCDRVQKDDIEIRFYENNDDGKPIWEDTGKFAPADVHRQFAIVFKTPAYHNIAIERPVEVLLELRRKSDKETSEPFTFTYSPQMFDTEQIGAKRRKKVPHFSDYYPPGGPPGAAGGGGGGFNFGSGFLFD

Assay [1] addresses T2, GST-Nv-NF-kB (Cys allele) (Nematostella vectensis, UniProt E5G601 2-411).
T2 sequence: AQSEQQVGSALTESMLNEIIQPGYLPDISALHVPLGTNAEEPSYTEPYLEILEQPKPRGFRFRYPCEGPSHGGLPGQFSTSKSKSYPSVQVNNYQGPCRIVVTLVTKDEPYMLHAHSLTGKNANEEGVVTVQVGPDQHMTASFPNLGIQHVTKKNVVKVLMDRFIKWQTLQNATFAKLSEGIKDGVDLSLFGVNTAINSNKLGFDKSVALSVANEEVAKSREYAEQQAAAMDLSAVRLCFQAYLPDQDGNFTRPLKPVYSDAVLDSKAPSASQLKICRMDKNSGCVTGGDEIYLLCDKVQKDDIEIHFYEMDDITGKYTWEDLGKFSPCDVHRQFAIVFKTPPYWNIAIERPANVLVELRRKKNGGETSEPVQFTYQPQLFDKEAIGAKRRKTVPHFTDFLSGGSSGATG

In another assay the target is T3, GST-Co-NF-kB (Capsaspora owczarzaki, UniProt F1ARL5 200-546).
T3 sequence: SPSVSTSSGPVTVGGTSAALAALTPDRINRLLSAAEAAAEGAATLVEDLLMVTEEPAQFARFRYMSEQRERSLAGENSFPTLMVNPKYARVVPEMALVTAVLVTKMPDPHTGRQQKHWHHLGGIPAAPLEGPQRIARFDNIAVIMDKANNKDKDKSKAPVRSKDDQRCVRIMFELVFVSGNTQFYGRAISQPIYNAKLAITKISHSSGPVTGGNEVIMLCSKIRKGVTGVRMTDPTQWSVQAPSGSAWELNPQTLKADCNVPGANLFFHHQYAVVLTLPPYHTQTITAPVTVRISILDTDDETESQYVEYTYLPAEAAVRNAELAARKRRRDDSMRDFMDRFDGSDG

The target of a further assay is T4, GST-Dm-Relish (Drosophila melanogaster, UniProt Q94527 99-473).
T4 sequence: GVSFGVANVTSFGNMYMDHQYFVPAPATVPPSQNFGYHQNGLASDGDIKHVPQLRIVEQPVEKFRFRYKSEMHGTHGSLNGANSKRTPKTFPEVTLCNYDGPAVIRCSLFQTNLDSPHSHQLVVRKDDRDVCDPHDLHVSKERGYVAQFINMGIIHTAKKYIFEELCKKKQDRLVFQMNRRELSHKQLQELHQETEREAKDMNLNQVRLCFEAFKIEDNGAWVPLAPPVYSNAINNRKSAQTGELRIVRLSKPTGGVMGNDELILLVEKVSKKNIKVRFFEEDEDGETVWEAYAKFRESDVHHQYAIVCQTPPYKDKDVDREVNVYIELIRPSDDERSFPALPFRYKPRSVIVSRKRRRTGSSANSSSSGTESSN

In the next assay the target is T5, GST-Aq-NF-kB (Amphimedon queenslandica, UniProt A9Y5G7 2-389).
T5 sequence: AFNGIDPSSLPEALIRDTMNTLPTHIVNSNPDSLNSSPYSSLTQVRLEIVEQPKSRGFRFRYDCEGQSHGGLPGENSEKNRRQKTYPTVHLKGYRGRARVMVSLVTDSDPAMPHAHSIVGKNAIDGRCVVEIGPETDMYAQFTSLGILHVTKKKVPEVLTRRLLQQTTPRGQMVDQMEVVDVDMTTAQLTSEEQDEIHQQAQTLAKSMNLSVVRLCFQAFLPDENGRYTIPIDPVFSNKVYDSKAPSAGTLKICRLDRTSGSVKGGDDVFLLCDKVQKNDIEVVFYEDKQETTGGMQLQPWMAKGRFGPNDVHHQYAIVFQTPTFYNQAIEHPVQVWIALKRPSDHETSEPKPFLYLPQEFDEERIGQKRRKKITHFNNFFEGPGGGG

With “CCGATTAACATCAAATTCCCAAATGATGTTAATCGGGTCTTGATTCGCTTGACGCTGCTG”, the binding signal was 1.72 z-score in the assay with GST-Ap-NF-kB RHD; 3.62 z-score in assay [1]; 2.55 z-score with GST-Co-NF-kB; 4.57 z-score with GST-Dm-Relish; 2.31 z-score in the assay with GST-Aq-NF-kB.
The matching figures for “CCGATTAACATCAGGGGATAAAATGATGTTAATCGGGTCTTGATTCGCTTGACGCTGCTG”: 4.6 z-score, 5.11 z-score, 7.5 z-score, 3.31 z-score and 4.05 z-score.
As to “CCGATTAACATCAGGGGTTTACCTGATGTTAATCGGGTCTTGATTCGCTTGACGCTGCTG”, the binding signal with GST-Ap-NF-kB RHD is 5.65 z-score; in assay [1] it was 5.44 z-score; with GST-Co-NF-kB, 1.56 z-score; in the assay with GST-Dm-Relish it was 9.7 z-score; with GST-Aq-NF-kB, 6.9 z-score.
For “CCGATTAACATCAGGGATTCACCTGATGTTAATCGGGTCTTGATTCGCTTGACGCTGCTG”, the binding signal in the assay with GST-Ap-NF-kB RHD came out at 5.22 z-score; in assay [1] it was 4.92 z-score; with GST-Co-NF-kB, 1.03 z-score; in the assay with GST-Dm-Relish, 9.89 z-score; with GST-Aq-NF-kB, 5.57 z-score.
For “CCGATTAACATCAAACCCCCCCCTGATGTTAATCGGGTCTTGATTCGCTTGACGCTGCTG”, in that order: 7.29 z-score, 5.16 z-score, 4.79 z-score, 6.75 z-score and 5.35 z-score.
“CCGATTAACATCAAGTACTTCCCTGATGTTAATCGGGTCTTGATTCGCTTGACGCTGCTG”: the binding signal with GST-Ap-NF-kB RHD was 2.1 z-score; in assay [1], 2.22 z-score; with GST-Co-NF-kB, 2.13 z-score; with GST-Dm-Relish it was 8.12 z-score; with GST-Aq-NF-kB, 3.13 z-score.
For “CCGATTAACATCACAAACTTCCCTGATGTTAATCGGGTCTTGATTCGCTTGACGCTGCTG”, in that order: 3.81 z-score, 4.26 z-score, 2.51 z-score, 3.48 z-score and 4.68 z-score.
The matching figures for “CCGATTAACATCACAAATTCCCATGATGTTAATCGGGTCTTGATTCGCTTGACGCTGCTG”: 2.52 z-score, 4.43 z-score, 2.69 z-score, 4.72 z-score and 3.15 z-score.
For “CCGATTAACATCAAATTCCCAGCTGATGTTAATCGGGTCTTGATTCGCTTGACGCTGCTG”, in that order: 1.68 z-score, 3.6 z-score, 3.28 z-score, 3.73 z-score and 2.48 z-score.
“CCGATTAACATCAGGAGTTACCCTGATGTTAATCGGGTCTTGATTCGCTTGACGCTGCTG”: the binding signal came out at 2.75 z-score with GST-Ap-NF-kB RHD; 3.81 z-score in assay [1]; 2.23 z-score with GST-Co-NF-kB; 5.11 z-score with GST-Dm-Relish; 6.71 z-score with GST-Aq-NF-kB.
For the sequence “CCGATTAACATCAGGGAGATTTATGATGTTAATCGGGTCTTGATTCGCTTGACGCTGCTG”, the binding signal with GST-Ap-NF-kB RHD worked out at 3.69 z-score; in assay [1], 5.42 z-score; with GST-Co-NF-kB it was 2.8 z-score; in the assay with GST-Dm-Relish, 1.71 z-score; with GST-Aq-NF-kB, 5.99 z-score.
Regarding “CCGATTAACATCATAAAATCCCATGATGTTAATCGGGTCTTGATTCGCTTGACGCTGCTG”, the binding signal with GST-Ap-NF-kB RHD is 2.43 z-score; in assay [1] it was 2.92 z-score; in the assay with GST-Co-NF-kB, 1.47 z-score; with GST-Dm-Relish it was 6.55 z-score; in the assay with GST-Aq-NF-kB it was 3.1 z-score.
The matching figures for “CCGATTAACATCAAACCCCCCCATGATGTTAATCGGGTCTTGATTCGCTTGACGCTGCTG”: 6.35 z-score, 4.78 z-score, 5.7 z-score, 6.81 z-score and 5.02 z-score.
As to “CCGATTAACATCAGGGGGTAAAATGATGTTAATCGGGTCTTGATTCGCTTGACGCTGCTG”, the binding signal with GST-Ap-NF-kB RHD was 4.43 z-score; in assay [1], 4.2 z-score; with GST-Co-NF-kB, 8.57 z-score; in the assay with GST-Dm-Relish, 3.24 z-score; with GST-Aq-NF-kB it was 4.16 z-score.
On to “CCGATTAACATCAAACACCCCCCTGATGTTAATCGGGTCTTGATTCGCTTGACGCTGCTG”, for which the binding signal with GST-Ap-NF-kB RHD is 4.89 z-score; in assay [1] it was 4.54 z-score; with GST-Co-NF-kB it was 4.93 z-score; in the assay with GST-Dm-Relish, 5.5 z-score; with GST-Aq-NF-kB, 5.86 z-score.
Turning to “CCGATTAACATCACGGAGTTCCCTGATGTTAATCGGGTCTTGATTCGCTTGACGCTGCTG”, the binding signal with GST-Ap-NF-kB RHD was 2.6 z-score; in assay [1] it was 1.63 z-score; with GST-Co-NF-kB, 1.53 z-score; with GST-Dm-Relish, 5 z-score; in the assay with GST-Aq-NF-kB it was 4.63 z-score.
The matching figures for “CCGATTAACATCAATATACCCCCTGATGTTAATCGGGTCTTGATTCGCTTGACGCTGCTG”: 6.61 z-score, 4.24 z-score, 6.57 z-score, 3.69 z-score and 4.03 z-score.
As to “CCGATTAACATCAGGCTTTCCCATGATGTTAATCGGGTCTTGATTCGCTTGACGCTGCTG”, the binding signal with GST-Ap-NF-kB RHD stood at 1.49 z-score; in assay [1], 2.94 z-score; in the assay with GST-Co-NF-kB, 2.07 z-score; in the assay with GST-Dm-Relish, 2.07 z-score; with GST-Aq-NF-kB it was 2.88 z-score.
Regarding “CCGATTAACATCACTTGGGAAACTGATGTTAATCGGGTCTTGATTCGCTTGACGCTGCTG”, the binding signal amounted to 1.38 z-score with GST-Ap-NF-kB RHD; 2.05 z-score in assay [1]; 2.44 z-score with GST-Co-NF-kB; 1.01 z-score with GST-Dm-Relish; 1.18 z-score with GST-Aq-NF-kB.
Consider “CCGATTAACATCAAGTAAATCCCTGATGTTAATCGGGTCTTGATTCGCTTGACGCTGCTG”, for which the binding signal in the assay with GST-Ap-NF-kB RHD stood at 2.24 z-score; in assay [1], 2.71 z-score; in the assay with GST-Co-NF-kB, 1.22 z-score; with GST-Dm-Relish it was 7.89 z-score; in the assay with GST-Aq-NF-kB, 3.24 z-score.
The matching figures for “CCGATTAACATCAGGAGAACCCCTGATGTTAATCGGGTCTTGATTCGCTTGACGCTGCTG”: 4 z-score, 3.59 z-score, 1.26 z-score, 3.65 z-score and 5.68 z-score.
The matching figures for “CCGATTAACATCAAAATTCCCAATGATGTTAATCGGGTCTTGATTCGCTTGACGCTGCTG”: 3.1 z-score, 4.95 z-score, 4.01 z-score, 5.17 z-score and 4.03 z-score.
The matching figures for “CCGATTAACATCAGGGCGTCCCCTGATGTTAATCGGGTCTTGATTCGCTTGACGCTGCTG”: 6.5 z-score, 5.76 z-score, 2.03 z-score, 8.13 z-score and 7.89 z-score.
Regarding “CCGATTAACATCAGGGGGGGTTATGATGTTAATCGGGTCTTGATTCGCTTGACGCTGCTG”, the binding signal amounted to 6.15 z-score in the assay with GST-Ap-NF-kB RHD; 3.92 z-score in assay [1]; 4.45 z-score with GST-Co-NF-kB; 6.55 z-score in the assay with GST-Dm-Relish; 5.06 z-score with GST-Aq-NF-kB.
For the sequence “CCGATTAACATCAGGACTGTCCCTGATGTTAATCGGGTCTTGATTCGCTTGACGCTGCTG”, the binding signal with GST-Ap-NF-kB RHD was determined as 4.85 z-score; in assay [1], 5.38 z-score; with GST-Co-NF-kB it was 1.21 z-score; in the assay with GST-Dm-Relish, 3.04 z-score; with GST-Aq-NF-kB, 7.35 z-score.
“CCGATTAACATCAGGGATAACCCTGATGTTAATCGGGTCTTGATTCGCTTGACGCTGCTG”: the binding signal stood at 3.63 z-score with GST-Ap-NF-kB RHD; 3.77 z-score in assay [1]; 1.82 z-score in the assay with GST-Co-NF-kB; 4.42 z-score with GST-Dm-Relish; 6.12 z-score with GST-Aq-NF-kB.
In the case of “CCGATTAACATCAGGGAGTCCCATGATGTTAATCGGGTCTTGATTCGCTTGACGCTGCTG”, the binding signal in the assay with GST-Ap-NF-kB RHD was found to be 4.64 z-score; in assay [1] it was 3.33 z-score; with GST-Co-NF-kB, 1.13 z-score; with GST-Dm-Relish, 9.06 z-score; with GST-Aq-NF-kB, 4.21 z-score.
For “CCGATTAACATCAGGCCGTCCCCTGATGTTAATCGGGTCTTGATTCGCTTGACGCTGCTG”, in that order: 4.92 z-score, 4.47 z-score, 1.48 z-score, 5.02 z-score and 5.74 z-score.

The values above are taken from PMC5700166.
